Laboratory results from the supplement of paper PMC12636033.
± gives the standard deviation of the averaged measurements. In all, about 33,000 sequences were measured (“E-score (rank enrichment, -0.5 to 0.5)”: median about -0.0075, highest 2% from about 0.23 on). For the sample, the highest values were picked, then their nearest neighbours and some sequences at random.

Test system: WT Max(13-93) synthetic (M65Nle)
Assay: PBM 8-mer E-score (E-score (rank enrichment, -0.5 to 0.5)); higher = stronger preferential binding
Method: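 Protein binding microarray (universal PBM chip covering all 10-mers in fixed probe flanks) with chemically synthesized human Max(13-93) bHLH-LZ analogs (not full-length Max) bearing noncanonical residues (hArg, Tha, Aib, Nle at 65) and aromatic Cys staples. Read-out per 8-mer (and its reverse complement): E-score (rank-based enrichment, -0.5 to 0.5) and Z-score of median probe intensity.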

| Sequence | PBM 8-mer E-score |
| --- | --- |
| GTTCAGCA | 0.0207 ± 0.087 |
| ATGTTTTG | 0.24 ± 0.066 |
| GACATAAC | 0.17 ± 0.0081 |
| ATTATTAA | 0.172 ± 0.066 |
| ATATTTAC | 0.23 ± 0.07 |
| ACGTGTGG | 0.3 ± 0.048 |
| ACAATACA | 0.106 ± 0.079 |
| AGCGATAA | -0.115 ± 0.023 |
| GCCCCGCC | 0.172 ± 0.053 |
| GCATGTCA | 0.208 ± 0.011 |
| CAAATACG | 0.138 ± 0.086 |
| CACCACCA | -0.0146 ± 0.046 |
| CGCATGCA | 0.175 ± 0.029 |
| AGAGACCG | -0.14 ± 0.044 |
| CACGGTGC | 0.0526 ± 0.033 |
| ACGTGACC | 0.298 ± 0.018 |
| AAACAGTT | 0.0134 ± 0.022 |
| ATGACAGG | 0.0387 ± 0.051 |
| TCGAGACA | -0.125 ± 0.06 |
| CTATCTGC | -0.0743 ± 0.063 |
| CAGCATAG | -0.0673 ± 0.062 |
| CATGTGCA | 0.321 ± 0.025 |
| AAAACCTT | 0.0888 ± 0.07 |
| ACCTCGAT | -0.1167 ± 0.00076 |
| ACATGCCT | 0.219 ± 0.077 |

| Sequence | PBM 8-mer E-score |
| --- | --- |
| GATGTGTA | -0.0106 ± 0.19 |
| ACGTGGAT | 0.383 ± 0.044 |
| AGCATTTA | -0.11 ± 0.038 |
| AGCGTGCA | 0.285 ± 0.03 |
| CCACGTCC | -0.0561 ± 0.11 |
| ATTACATA | 0.24 ± 0.039 |
| GATAACAA | 0.0563 ± 0.033 |
| ACAACACA | 0.23 ± 0.091 |
| GACACCGC | -0.206 ± 0.08 |
| ACGTGCCG | 0.206 ± 0.029 |
| CCGCTTCG | -0.0665 ± 0.16 |
| GTTAAATA | 0.257 ± 0.1 |
| GGAAGCAC | 0.0303 ± 0.0034 |
| GCAATCAC | 0.0355 ± 0.036 |
| CACATATA | 0.301 ± 0.098 |
| TAAGTTGA | 0.0328 ± 0.044 |
| ATATAATA | 0.256 ± 0.035 |
| AATATGCG | 0.0644 ± 0.011 |
| TGGAAAAA | 0.0641 ± 0.057 |
| AAATGCAT | 0.229 ± 0.035 |
| CTAACGCA | 0.12 ± 0.0043 |
| GTAATGTA | 0.0754 ± 0.18 |
| ACCTGGGC | -0.318 ± 0.086 |
| ACGTGCAA | 0.3 ± 0.035 |
| ACAGCGTA | -0.0609 ± 0.029 |

| Sequence | PBM 8-mer E-score |
| --- | --- |
| CTCGCGGC | -0.138 ± 0.055 |
| ATTAAATA | 0.174 ± 0.085 |
| ACATACAG | 0.219 ± 0.059 |
| GGCATCCA | -0.0611 ± 0.057 |
| AACAGGTC | -0.0763 ± 0.049 |
| GACGAGTA | 0.0201 ± 0.095 |
| AACGTGCT | 0.181 ± 0.038 |
| AGGGGGGG | -0.162 ± 0.1 |
| CCAATTCA | 0.237 ± 0.0091 |
| TATAAATA | 0.208 ± 0.025 |
| GATATTAA | 0.029 ± 0.025 |
| GCCGAAGC | -0.212 ± 0.034 |
| GGTGTTTA | -0.0165 ± 0.02 |
| ACGCCTTA | -0.0494 ± 0.025 |
| TAGTAGGA | -0.0355 ± 0.069 |
| GCGGGCCA | -0.176 ± 0.11 |
| CACGCGAA | 0.0737 ± 0.06 |
| CCGTGCTA | -0.0393 ± 0.0021 |
| AATTTATG | 0.237 ± 0.005 |
| GCGGCAAC | -0.106 ± 0.026 |
| CTAAACCC | 0.00702 ± 0.049 |
| ATATGTGC | 0.181 ± 0.014 |
| CCTAAGCG | -0.0916 ± 0.0045 |
| CCCACGCA | -0.00155 ± 0.1 |
| GGAGTGCC | -0.11 ± 0.012 |

| Sequence | PBM 8-mer E-score |
| --- | --- |
| TATAAAAA | 0.258 ± 0.13 |
| AGGGACAA | -0.0703 ± 0.11 |
| AAACCCTA | 0.253 ± 0.042 |
| ATAATTAA | 0.22 ± 0.13 |
| ACCGGAAA | -0.104 ± 0.11 |
| CCACGCGG | 0.433 ± 0.024 |
| TGTTATAA | 0.255 ± 0.026 |
| AAGAGTAA | 0.0887 ± 0.095 |
| ATAAATAC | 0.295 ± 0.022 |
| CATGCCGC | 0.0835 ± 0.051 |
| ACGTGTAG | 0.1905 ± 0.0018 |
| AAACATGG | 0.2074 ± 0.0013 |
| AGAGCTAG | -0.0196 ± 0.051 |
| TCGTGCAA | 0.131 ± 0.057 |
| CATAATAA | 0.114 ± 0.18 |
| GACATATA | 0.0052 ± 0.075 |
| AATAGGTA | 0.195 ± 0.0039 |
| GTTAAGTA | 0.0433 ± 0.015 |
| ACTGCAAT | -0.0126 ± 0.077 |
| TCACATGA | 0.229 ± 0.011 |
| AATGGAAG | 0.0617 ± 0.11 |
| AAACACGG | -0.0068 ± 0.091 |
| ATAAAATC | 0.109 ± 0.055 |
| AGCTAACT | -0.0391 ± 0.11 |
| ATATAGTA | 0.228 ± 0.029 |

| Sequence | PBM 8-mer E-score |
| --- | --- |
| GACTATAA | 0.13 ± 0.0092 |
| AAACATGT | 0.315 ± 0.018 |
| AAATTACG | 0.0856 ± 0.02 |
| ACTAGACT | 0.0207 ± 0.063 |
| AACGAAGA | 0.0931 ± 0.055 |
| AAAGAAAC | 0.0488 ± 0.013 |
| TCATATAA | 0.15 ± 0.064 |
| ATCATTAG | 0.209 ± 0.02 |
| TGCATGCA | 0.201 ± 0.039 |
| CATATAGA | 0.166 ± 0.049 |
| GATATACA | 0.08271 ± 0.00014 |
| GTGGTGCA | 0.0246 ± 0.1 |
| GGTGTAAC | -0.0257 ± 0.043 |
| CTAAATAA | 0.119 ± 0.1 |
| AACGCGTA | 0.0664 ± 0.023 |
| ATTGAAAC | 0.117 ± 0.092 |
| AGGGAGCC | -0.227 ± 0.056 |
| ATATAACA | 0.237 ± 0.052 |
| ATGTTTAC | 0.243 ± 0.0084 |
| ATCACGTC | 0.167 ± 0.0029 |
| AAGCACAA | 0.0693 ± 0.08 |
| ATAATTAT | 0.239 ± 0.0049 |
| CGCGTGCA | 0.285 ± 0.03 |
| CAACGCAG | -0.158 ± 0.021 |
| AAAAAATA | 0.246 ± 0.022 |

| Sequence | PBM 8-mer E-score |
| --- | --- |
| ATTTTGTG | 0.145 ± 0.021 |
| TGCATTAA | 0.26 ± 0.051 |
| AACAGACT | 0.125 ± 0.061 |
| CGTAGCGC | -0.0505 ± 0.038 |
| CACCACTA | 0.129 ± 0.17 |
| ACGTTAGG | 0.107 ± 0.099 |
| CATGCATA | 0.242 ± 0.064 |
| ACACGCAT | 0.159 ± 0.043 |
| AATGCTGG | 0.0745 ± 0.034 |
| CATTTTCA | 0.063 ± 0.11 |
| TAACTATA | 0.259 ± 0.13 |
| ATACGCAC | 0.0776 ± 0.052 |
| AGTGTGTA | 0.101 ± 0.012 |
| CTTTGCCA | -0.107 ± 0.097 |
| CTGTTTAC | 0.0925 ± 0.099 |
| AGTAACCA | 0.0556 ± 0.031 |
| ATTACCCA | 0.146 ± 0.11 |
| ACGTGTAC | 0.354 ± 0.014 |
| AAATTATG | 0.127 ± 0.011 |
| CAAACAAA | 0.0821 ± 0.1 |
| ATACGTGA | -0.00216 ± 0.0077 |
| CTGACACA | -0.0349 ± 0.034 |
| AATCTACG | -0.0669 ± 0.058 |
| ATTAATTG | 0.128 ± 0.089 |
| CAGCATAC | 0.0204 ± 0.073 |

| Sequence | PBM 8-mer E-score |
| --- | --- |
| CGCCTTAG | -0.0361 ± 0.042 |
| CTCGTGCA | 0.134 ± 0.097 |
| GAACACTC | -0.0859 ± 0.0037 |
| AGGTAAGA | -0.0352 ± 0.073 |
| GTCAAGAA | 0.12 ± 0.082 |
| CCGAGCGG | -0.0233 ± 0.11 |
| GCATGTTA | 0.266 ± 0.075 |
| CCACGCGA | 0.0546 ± 0.083 |
| GCGGCCTA | -0.209 ± 0.12 |
| AAAACAAC | -0.0511 ± 0.034 |
| AAGGAGCC | -0.118 ± 0.072 |
| ACGGGCTC | -0.297 ± 0.085 |
| GACCCGAA | -0.196 ± 0.14 |
| CCCTGAAG | -0.071 ± 0.03 |
| TGATAAAA | 0.282 ± 0.056 |
| CAAACAGG | 0.0276 ± 0.019 |
| AAGCTCTG | -0.144 ± 0.028 |
| AAATGACA | 0.248 ± 0.04 |
| GAGATCAA | 0.0454 ± 0.094 |
| AAGGTGAC | -0.1212 ± 0.00044 |
| CTTTTGTA | 0.125 ± 0.051 |
| ACGTGTTG | 0.378 ± 0.067 |
| CTGATTTA | 0.0789 ± 0.0019 |
